This note sets out measurements from PubChem BioAssay (NCATS).

Inconclusive results are not listed. Entries that show only a call come without a potency. Unmarked numbers belong to inactive results. Active and inactive are the calls of the source. Calls follow the shape of the dose curve; as a rule, active = well fitted inhibition curve with a large enough effect; inconclusive = small, poorly fitted or top-dose-only effect; inactive = flat fitted curve, though single readings scatter.
Potency is read from the fitted curve at half-maximal effect.

For one test, the system named is HACAT. Put plainly: qHTS assay to identify novel small-molecules to repurpose for Merkel cell carcinoma treatment (AID 1296009). Also: nearly all actives have a fitted effect of over 60% in size. To be noted: MCC and control cell lines, CellTiter-Glo viability, 72 h; at 44.8 µM (top of the series) unless noted. In outline:
(§1)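 Dose-response viability screen; 72 hr exposure at 37 degree celsius; CellTiter-Glo added, 10 min room temperature, luminescence read; RLUs scaled between no-cell and DMSO wells.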
As to `Cc1cnc(Nc2cccc(CN3CCOCC3)c2)nc1Nc1cccc(S(=O)(=O)NC(C)(C)C)c1`, the outcome was inactive.
In the case of `CS(=O)(=O)c1ccc(C2=C(c3ccccc3)C(=O)OC2)cc1`, the molecule was called inactive.
Still for that read-out and setting: for `O=C(O)CCNc1cc(N2CCc3ccccc3CC2)nc(-c2ccccn2)n1` the value was “inactive”; for `CCn1c(-c2nonc2N)nc2cncc(CNC3CCNCC3)c21`, “inactive”.
Still for that read-out and setting: for `Cn1c(=O)c(-c2c(Cl)cccc2Cl)cc2cnc(Nc3cccc(C(=O)O)c3)nc21` the value was “inactive”.
Same read-out and setting: for `Cc1ccccc1-n1c(Cn2nc(-c3cccc(O)c3)c3c(N)ncnc32)nc2cccc(C)c2c1=O` the value was “inactive”.
`CC1=C(C(=O)Nc2cc3cn[nH]c3cc2F)C(c2ccc(C(F)(F)F)cc2)CC(=O)N1` (stereo not given): the molecule was called inactive.
On the same count and under the same terms, for `Clc1ccc(C2(c3ccc(-c4cn[nH]c4)cc3)CCNCC2)cc1` the value was “inactive”; for `NS(=O)(=O)c1cc(Cl)c(Cl)c(S(N)(=O)=O)c1`, “inactive”.
Still for that read-out and setting: for `C[C@H](c1ccc(F)cc1CCCC(=O)O)N(c1cc(F)ccc1F)S(=O)(=O)c1ccc(Cl)cc1` the value was “inactive”; for `COc1nccc(-c2c(-c3ccc(F)cc3)ncn2C2CCC(O)CC2)n1` (stereo not given), “inactive”.
Consider `CC(C)(OCc1nn(Cc2ccccc2)c2ccccc12)C(=O)O`, for which the result was inactive.
Turning to `COc1ccc(CCC(=O)Nc2nc3ccc(Cl)cc3s2)cc1OC`, the outcome was inactive.
With `c1cc(OCCN2CCCCC2)cc(-c2n[nH]c3ccc(-c4ncn[nH]4)cc23)c1`, the call was inactive.
Same read-out and setting: as for `CN(C)c1nc(Cc2ccc(NC(=O)c3ccc(C(F)(F)F)cc3)cc2)nc(N(C)C)c1CC(=O)O`, the entry is “inactive”; as for `Cc1ccccc1C(C(=O)NC1CCCCC1)N(C(=O)CNc1ccc(C#N)cc1)c1cccc(F)c1` (stereo not given), “inactive”; as for `Cc1ccc2c(c1)c1c(n2CCc2ccc(C)nc2)CCN(C)C1`, “inactive”.
The same measure, in the same setting: as for `Cc1cnc(-c2cc(N3CCN(C(=O)CCS(C)(=O)=O)CC3)ncc2Cl)c(C)c1`, the entry is “inactive”; as for `CNc1nc(Nc2ccc(C(=O)N3CCOCC3)cc2OC)ncc1Cl`, “inactive”.
Regarding `CC1CCN(c2cc(N3CCN(C)CC3)ccc2NC(=O)c2cc(C#N)c[nH]2)CC1`, the call was inactive.
The same measure, in the same setting: for `COc1ccnc(CS(=O)c2nc3ccc(OC(F)F)cc3[nH]2)c1OC` (stereo not given) the value was “inactive”; for `COc1nc(C)cnc1NS(=O)(=O)c1cccnc1-c1ccc(-c2nnco2)cc1`, “inactive”; for `CCCCn1c(=O)n(Cc2ccccc2F)c(=O)c2[nH]c(Cc3ccc(NC(C)=O)cc3)nc21`, “inactive”.

The subject of a further test is HEK293T. The description is as above. To be noted: MCC and control cell lines, CellTiter-Glo viability, 72 h; at 44.8 µM (top of the series) unless noted. In outline:
as §1
(Cellular ATP, detected with luciferase, serves as a proxy for viable cell number.)
`CNC(=O)c1c(-c2ccc(F)cc2)oc2cc(N(CCO)S(C)(=O)=O)c(C3CC3)cc12`: the outcome was inactive.
Consider `Cc1cnc(Nc2cccc(CN3CCOCC3)c2)nc1Nc1cccc(S(=O)(=O)NC(C)(C)C)c1`, for which the result was inactive.
For the molecule `CS(=O)(=O)c1ccc(C2=C(c3ccccc3)C(=O)OC2)cc1`, the molecule was called inactive.
Still for that read-out and setting: as for `O=C(O)CCNc1cc(N2CCc3ccccc3CC2)nc(-c2ccccn2)n1`, the entry is “inactive”; as for `COc1cc(Nc2nc3ccccc3nc2NS(=O)(=O)c2ccc(NC(=O)c3ccc(C)c(OC)c3)cc2)cc(OC)c1`, “inactive”.
Consider `CC1=C(C(=O)Nc2cc3cn[nH]c3cc2F)C(c2ccc(C(F)(F)F)cc2)CC(=O)N1` (stereo not given), for which the molecule was called inactive.
On the same count and under the same terms, as for `NS(=O)(=O)c1cc(Cl)c(Cl)c(S(N)(=O)=O)c1`, the entry is “inactive”.
On the same count and under the same terms, for `C[C@H](c1ccc(F)cc1CCCC(=O)O)N(c1cc(F)ccc1F)S(=O)(=O)c1ccc(Cl)cc1` the value was “inactive”; for `COc1nccc(-c2c(-c3ccc(F)cc3)ncn2C2CCC(O)CC2)n1` (stereo not given), “inactive”.
`CC(C)(OCc1nn(Cc2ccccc2)c2ccccc12)C(=O)O`: the outcome was inactive.
Still for that read-out and setting: for `CN(C)c1nc(Cc2ccc(NC(=O)c3ccc(C(F)(F)F)cc3)cc2)nc(N(C)C)c1CC(=O)O` the value was “inactive”.
Same read-out and setting: for `Cc1ccccc1C(C(=O)NC1CCCCC1)N(C(=O)CNc1ccc(C#N)cc1)c1cccc(F)c1` (stereo not given) the value was “inactive”.
For `Cc1cnc(-c2cc(N3CCN(C(=O)CCS(C)(=O)=O)CC3)ncc2Cl)c(C)c1`, the outcome was inactive.
Still for that read-out and setting: for `CCN1C[C@H](C)n2c(c(O)c3c(=O)n(Cc4ccc(F)c(Cl)c4)nc(C(=O)NC)c32)C1=O` the value was “inactive”; for `COc1ccnc(CS(=O)c2nc3ccc(OC(F)F)cc3[nH]2)c1OC` (stereo not given), “inactive”.
The same measure, in the same setting: for `COc1nc(C)cnc1NS(=O)(=O)c1cccnc1-c1ccc(-c2nnco2)cc1` the value was “inactive”.

In another test the test system is MCC-13. The description is as above. To be noted: MCC and control cell lines, CellTiter-Glo viability, 72 h; series mostly up to 46 µM; activity change, negative = cytotoxicity: at the top concentration. A digest of the protocol: as §1
For `Cc1cnc(Nc2cccc(CN3CCOCC3)c2)nc1Nc1cccc(S(=O)(=O)NC(C)(C)C)c1`, the “activity change, negative = cytotoxicity” value is 4.49%.
`CS(=O)(=O)c1ccc(C2=C(c3ccccc3)C(=O)OC2)cc1`: the “activity change, negative = cytotoxicity” value was 4.11%.
`O=C(O)CCNc1cc(N2CCc3ccccc3CC2)nc(-c2ccccn2)n1`: the “activity change, negative = cytotoxicity” value is -14.5%.
As to `CCn1c(-c2nonc2N)nc2cncc(CNC3CCNCC3)c21`, the “activity change, negative = cytotoxicity” value is -27.2%.
In the case of `Cn1c(=O)c(-c2c(Cl)cccc2Cl)cc2cnc(Nc3cccc(C(=O)O)c3)nc21`, the “activity change, negative = cytotoxicity” value is 5.65%.
Regarding `Cc1ccccc1-n1c(Cn2nc(-c3cccc(O)c3)c3c(N)ncnc32)nc2cccc(C)c2c1=O`, the Potency is 18.7 µM (active).
As to `COc1cc(Nc2nc3ccccc3nc2NS(=O)(=O)c2ccc(NC(=O)c3ccc(C)c(OC)c3)cc2)cc(OC)c1`, the “activity change, negative = cytotoxicity” value is -5.93%.
On the same count and under the same terms, for `NC(=O)c1ccc(N(C(N)=O)c2c(F)cccc2F)nc1-c1ccc(F)cc1F` the value was 5.53%; for `NS(=O)(=O)c1cc(Cl)c(Cl)c(S(N)(=O)=O)c1`, -4.03%; for `C[C@H](c1ccc(F)cc1CCCC(=O)O)N(c1cc(F)ccc1F)S(=O)(=O)c1ccc(Cl)cc1`, -14.8%.
Same read-out and setting: as for `COc1nccc(-c2c(-c3ccc(F)cc3)ncn2C2CCC(O)CC2)n1` (stereo not given), the figure is -10.9%; as for `CC(C)(OCc1nn(Cc2ccccc2)c2ccccc12)C(=O)O`, -5.43%.
Still for that read-out and setting: as for `COc1ccc(CCC(=O)Nc2nc3ccc(Cl)cc3s2)cc1OC`, the figure is -3.78%.
With `c1cc(OCCN2CCCCC2)cc(-c2n[nH]c3ccc(-c4ncn[nH]4)cc23)c1`, the “activity change, negative = cytotoxicity” value was 0.901%.
With `CCN1CCN(c2ccc(Nc3cc(N(C)C(=O)Nc4c(Cl)c(OC)cc(OC)c4Cl)ncn3)cc2)CC1`, the “activity change, negative = cytotoxicity” value is -11.5%.
Regarding `CN(C)c1nc(Cc2ccc(NC(=O)c3ccc(C(F)(F)F)cc3)cc2)nc(N(C)C)c1CC(=O)O`, the “activity change, negative = cytotoxicity” value was 1.89%.
Same read-out and setting: for `CN1c2ccccc2C(=O)N2CCc3c([nH]c4ccccc34)C21` (stereo not given) the value was 3.25%; for `Cc1ccccc1C(C(=O)NC1CCCCC1)N(C(=O)CNc1ccc(C#N)cc1)c1cccc(F)c1` (stereo not given), -1.25%; for `Cc1ccc2c(c1)c1c(n2CCc2ccc(C)nc2)CCN(C)C1`, 1.14%.
Still for that read-out and setting: as for `C[C@@]1(c2cc(-c3cncnc3)c(F)cc2F)CCSC(N)=N1`, the figure is -16.6%.
Regarding `Cc1cnc(-c2cc(N3CCN(C(=O)CCS(C)(=O)=O)CC3)ncc2Cl)c(C)c1`, the “activity change, negative = cytotoxicity” value was -13.3%.
The same measure, in the same setting: for `CCN1C[C@H](C)n2c(c(O)c3c(=O)n(Cc4ccc(F)c(Cl)c4)nc(C(=O)NC)c32)C1=O` the value was -12.2%.
As for `CNc1nc(Nc2ccc(C(=O)N3CCOCC3)cc2OC)ncc1Cl`, the “activity change, negative = cytotoxicity” value was -0.651%.
Same read-out and setting: as for `CC1CCN(c2cc(N3CCN(C)CC3)ccc2NC(=O)c2cc(C#N)c[nH]2)CC1`, the figure is 4.88%; as for `Cc1cc2c(cc1C1(c3ccc(C(=O)O)cn3)CC1)C(C)(C)CCC2(C)C`, -0.592%.
The same measure, in the same setting: for `c1ccc(CNc2nc(N3CCOc4ccccc43)nc3c2CCCC3)cc1` the value was 1.71%.
`COc1ccnc(CS(=O)c2nc3ccc(OC(F)F)cc3[nH]2)c1OC` (stereo not given): the Potency entry is “inactive”.
`O=C(CO)N1CCC(c2[nH]nc(-c3ccc(Cl)cc3)c2-c2ccncn2)CC1`: the “activity change, negative = cytotoxicity” value is -1.34%.
For `COc1nc(C)cnc1NS(=O)(=O)c1cccnc1-c1ccc(-c2nnco2)cc1`, the “activity change, negative = cytotoxicity” value was -1.5%.
The same measure, in the same setting: for `CCCCn1c(=O)n(Cc2ccccc2F)c(=O)c2[nH]c(Cc3ccc(NC(C)=O)cc3)nc21` the value was -7.9%; for `COC(=O)N1CCN(Cc2cccc(NC(=O)Nc3ccc(C)nc3)c2F)CC1`, 0.115%.
